According to PubChem BioAssay AID1159580 (chemical genetic matrix, 2015):
Values joined by “and” are separate entries in the source; they are usually repeats but may differ in a detail not shown here. Equal entries are not always repeated. Screen size: about 5,500 compounds; about 2,000 (36%) were called active. Inconclusive results (about 18%) are left out. Cut-off read from the data, not from the text of the source: active = normalized growth mostly below about 0.91 (no sharp cut-off); inconclusive = no clear call, values can overlap the other calls; inactive = mostly above about 0.92. Some of the results follow.

Assay: chemical genetic growth profiling, strain panel (AID 1159580);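 note: tested at 20 µM; growth read once vehicle control cultures reached saturation at 30 °C; 1 = growth at the plate median or of vehicle wells; lower values mean less growth of the strain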
Settings: S. cerevisiae deletion strains, growth OD

Measured: normalized growth

O=C(O)c1cc(=O)c(O)c2c(O)c(O)ccc2c1
inactive: locus YAL013W, strain DEP1, active compounds read low 1 | locus YAL021C, strain ccr4, active compounds read low 1.02 | locus YAL026C, strain drs2, active compounds read low 0.993 | locus YAL030W, strain snc1, active compounds read low 1 | locus YBL061C, strain skt5, active compounds read low 0.998 | locus YBR009C, strain hhf1, active compounds read low 0.989 | locus YBR021W, strain FUR4, active compounds read low 0.991 | locus YBR023C, strain chs3, active compounds read low 1 | locus YBR171W, strain sec66, active compounds read low 0.985 | locus YBR229C, strain ROT2, active compounds read low 1.01 | locus YBR231C, strain swc5, active compounds read low 0.988 | locus YBR279W, strain paf1, active compounds read low 0.993 | locus YCL011C, strain gbp2, active compounds read low 0.996 | locus YCL016C, strain dcc1, active compounds read low 1 | locus YCL029C, strain bik1, active compounds read low 1.02 | locus YCL061C, strain MRC1, active compounds read low 0.993 | locus YCL069W, strain vba3, active compounds read low 0.998 | locus YCR088W, strain abp1, active compounds read low 0.99 | locus YDL005C, strain med2, active compounds read low 0.997 | locus YDL035C, strain GPR1, active compounds read low 1 | locus YDL040C, strain nat1, active compounds read low 1.01 | locus YDL074C, strain BRE1, active compounds read low 0.995 | locus YDL101C, strain DUN1, active compounds read low 1.01 | locus YDL134C, strain PPH21, active compounds read low 1 | locus YDL185W, strain tfp1, active compounds read low 0.998 | locus YDL192W, strain arf1, active compounds read low 1.01 | locus YDR001C, strain nth1, active compounds read low 0.997 | locus YDR069C, strain doa4, active compounds read low 0.974 | locus YDR101C, strain arx1, active compounds read low 1.02 | locus YDR137W, strain rgp1, active compounds read low 0.907 | locus YDR150W, strain NUM1, active compounds read low 1 | locus YDR159W, strain sac3, active compounds read low 0.969 | locus YDR162C, strain NBP2, active compounds read low 0.979 | locus YDR195W, strain ref2 0.957 | locus YDR297W, strain sur2, active compounds read low 0.997 | locus YDR318W, strain mcm21, active compounds read low 1.05 | locus YDR334W, strain swr1, active compounds read low 0.984 | locus YDR335W, strain msn5, active compounds read low 0.996 | locus YDR388W, active compounds read low 1.03 | locus YDR392W, strain spt3, active compounds read low 0.997 | locus YDR502C, strain sam2, active compounds read low 1.02 | locus YEL003W, strain gim4, active compounds read low 0.999 | locus YEL037C, strain rad23, active compounds read low 1 | locus YEL061C, strain CIN8 (second series), active compounds read low 1 | locus YEL061C, strain CIN8, active compounds read low 1 | locus YER015W, strain faa2, active compounds read low 0.989 | locus YER016W, strain bim1, active compounds read low 0.999 | locus YER110C, active compounds read low 1.03 | locus YER111C, strain swi4, active compounds read low 0.986 | locus YER155C, strain BEM2 (second series), active compounds read low 1.01 | locus YER155C, strain BEM2, active compounds read low 1.02 | locus YER167W, strain BCK2, active compounds read low 1.03 | locus YFR010W, strain ubp6, active compounds read low 0.986 | locus YGL078C, strain dbp3, active compounds read low 1.01 | locus YGL086W, strain mad1, active compounds read low 1.02 | locus YGL167C, strain pmr1, active compounds read low 1 | locus YGL173C, strain kem1, active compounds read low 1 | locus YGL227W, strain vid30, active compounds read low 0.979 | locus YGL240W, strain doc1, active compounds read low 0.994 | locus YGL248W, strain PDE1, active compounds read low 1 | locus YGL253W, strain hxk2, active compounds read low 0.999 | locus YGR078C, strain PAC10, active compounds read low 0.969 | locus YGR135W, strain pre9, active compounds read low 0.993 | locus YGR229C, strain SMI1, active compounds read low 0.977 | locus YGR252W, strain gcn5, active compounds read low 1.03 | locus YHR013C, strain ard1, active compounds read low 0.975 | locus YHR027C, strain rpn1, active compounds read low 0.998 | locus YHR030C, strain SLT2, active compounds read low 1.01 and 0.987 | locus YHR079C, strain IRE1 (second series), active compounds read low 1.02 | locus YHR079C, strain IRE1, active compounds read low 0.99 | locus YHR094C, strain hxt1, active compounds read low 1.02 | locus YHR129C, strain ARP1, active compounds read low 1.01 | locus YHR142W, strain chs7, active compounds read low 1.02 | locus YHR200W, strain rpn10, active compounds read low 1.03 | locus YIL066C, strain RNR3, active compounds read low 1.03 | locus YIL073C, strain SPO22, active compounds read low 1.14 | locus YIL125W, strain kgd1, active compounds read low 1.01 | locus YIR030C, strain dcg1, active compounds read low 1.03 | locus YJL092W, strain hpr5, active compounds read low 0.998 | locus YJL095W, strain BCK1 (second series), active compounds read low 1 | locus YJL095W, strain BCK1, active compounds read low 0.999 and 0.991 | locus YJL115W, strain asf1, active compounds read low 0.99 | locus YJL129C, strain trk1, active compounds read low 1.04 | locus YJL134W, strain LCB3, active compounds read low 1 | locus YJL154C, strain vps35, active compounds read low 1 | locus YJL164C, strain tpk1, active compounds read low 0.985 | locus YJL166W, strain qcr8, active compounds read low 1 | locus YJL168C, strain set2, active compounds read low 1.01 | locus YJL187C, strain SWE1 (second series), active compounds read low 0.994 | locus YJL187C, strain SWE1, active compounds read low 0.995 | locus YJR043C, strain POL32, active compounds read low 1.04 | locus YJR066W, strain TOR1, active compounds read low 0.892
